Data on 58 molecules can be found in ChEMBL document CHEMBL3988442, “University of Dundee, Small-Polar-MMV Screening Library” (2021).

Screen size: about 66,000 compounds; about 960 (1.5%) showed an effect of 50% or more. For the sample, strong results were picked, then their nearest neighbours and some compounds at random.

This test relates to Trypanosoma brucei. The test is described as follows: Trypanosoma brucei 72 hour study. The format is functional, organism-based. On the set-up: scale not given: in the data most compounds retested in dose-response had high values.

In the case of `O=C(O)C(F)(F)F.O=C1CCC2(CCN(Cc3nccs3)CC2)N1Cc1ccccc1`, the “Percent Effect” value (30 µM, 30.03 µM) was -8.129%.
On to `O=C(O)C(F)(F)F.O=C1CC[C@H]2[C@H](CCN2C(=O)C2CCOC2)N1Cc1ccncc1` (stereo not given in full), for which, under “30 µM, 30.03 µM”, the “Percent Effect” value is on record as -22.31%.
On to `Cc1noc(C)c1CN1C[C@H](OCC2CCN(C)CC2)[C@H]2COC[C@H]21.O=C(O)C(F)(F)F.O=C(O)C(F)(F)F`, for which the “Percent Effect” value (30.3 µM, […]) was -21.15%.
In the case of `Cc1nc(COCC2CN(C(=O)N(C)C)Cc3nccn3C2)cs1.O=C(O)C(F)(F)F` (stereo not given), where the note is “30.3 µM, […]”, the “Percent Effect” value is -49.05%.
For the molecule `CCn1ncc2c1C(COC)CN(Cc1cccnc1)C2.O=C(O)C(F)(F)F.O=C(O)C(F)(F)F.O=C(O)C(F)(F)F` (stereo not given), the “Percent Effect” value (30.3 µM, […]) is given as -94.72%.
With `COc1cc(N2CC[C@@H](O)[C@@H]2Cc2ccncc2)ncn1.O=C(O)C(F)(F)F`, the “Percent Effect” value (30 µM, 30.03 µM) is recorded as 35.07%.
Same read-out and setting: the result for `COc1ccc(F)c(-c2ncccc2NC(=O)C(C)C)c1` reads 20.56%; that for `COc1cc(F)ccc1-c1ncccc1NC(=O)C(C)C`, 52.34%.
Same read-out and setting: the value for `COc1ncccc1-c1ncccc1NC(=O)C(C)C` was 34.88%.
Regarding `Cl.Nc1ncnc2nc(C3CCCCN3)ccc12` (stereo not given), the “Percent Effect” value (30.3 µM, […]) is listed as 5.297%.
Regarding `COCCN1CCC(CN(CC2CCCO2)C(=O)CNC(C)=O)CC1` (stereo not given), the “Percent Effect” value (30 µM, 30.03 µM) is reported as 3.281%.
Turning to `CCn1cc(CN2CCCN(C(=O)CCn3cc(C)cn3)CC2)cn1`, the “Percent Effect” value (30.3 µM, […]) was -9.74% and the “Percent Effect” value (10 mM, 10 mM as filed; unlikely as a test dose) is -22.46%.
Consider `CCCNC(=O)c1cc(-c2cnc(N3CCCC3)nc2)cn1C`, for which the “Percent Effect” value (30.3 µM, […]) is reported as -994.8%.
On the same count and under the same terms, the result for `CN(C)CCNC(=O)c1cc(-c2cnc(N3CCOCC3)nc2)cn1C.O=C(O)C(F)(F)F` reads -753.9%.
With `CN(C)CCNC(=O)c1cc(-c2cnc(N3CCCC3)nc2)cn1C.O=C(O)C(F)(F)F`, the “Percent Effect” value (30 µM, 30.03 µM) was 97.37%.
As to `Cl.Cn1nc(C2CCCN(Cc3cc(F)ccc3F)C2)c2nccnc21` (stereo not given), the “Percent Effect” value (30.3 µM, […]) was found to be 20.63%.
For `CN1[C@@H](C(=O)NCC2CC2)C[C@H]2CN(Cc3ccsc3)C[C@H]21.O=C(O)C(F)(F)F.O=C(O)C(F)(F)F`, where the note is “30.3 µM, […]”, the “Percent Effect” value was -48.96%.
The same measure, in the same setting: the result for `Cn1nc(COCC2CC2)c2c1CN(CC1CC1)CC2.O=C(O)C(F)(F)F.O=C(O)C(F)(F)F` reads -59.62%.
As for `O=C(NCc1ccc2c(c1)OCO2)c1ccccc1C1CCNC1` (stereo not given), the “Percent Effect” value (30 µM, 30.03 µM) turned out to be 75.73%.
Still for that read-out and setting: the result for `CSc1cccc(CN(C)C(=O)c2ccc(C3CCCNC3)cc2)c1` (stereo not given) reads 45.3%.
`CC(C)Cc1cc(CNC(=O)c2ccccc2C2CCNC2)no1` (stereo not given): for the setting “30 µM, 30.03 µM”, the “Percent Effect” value is on record as -25.71%.
On to `O=C(NCc1ccc2c(c1)CCCO2)c1ccccc1C1CCNC1` (stereo not given), for which, for the setting “30 µM, 30.03 µM”, the “Percent Effect” value is on record as -18.86%.
`CN(Cc1ccc2c(c1)OCO2)C(=O)c1ccc(=O)n(C)c1`: under “30.3 µM, […]”, the “Percent Effect” value is listed as -33.31%.
With `CN(Cc1ccc2c(c1)OCO2)C(=O)c1ccc(C2CCCNC2)cc1` (stereo not given), the “Percent Effect” value (30 µM, 30.03 µM) is given as 78.75%.
For the molecule `CC(C)OCCCN(Cc1ccncc1)Cc1cccc(F)c1F.Cl`, the “Percent Effect” value (30.3 µM, […]) is -30.88%.
`N#Cc1ccc(S(=O)(=O)NC(=O)c2csc(-c3ccco3)n2)cc1`: the “Percent Effect” value (30.3 µM, […]) was 2.361%.
With `CCc1ccc(CN2C[C@@H](C)C3(CCN(CC(=O)N(C)C)C3=O)C2)o1.O=C(O)C(F)(F)F` (stereo not given in full), where the note is “30.3 µM, […]”, the “Percent Effect” value is 4.737%.
As to `CC(=O)N1N=C(c2cccs2)OC1C(=O)NCc1ccc(C)o1` (stereo not given), the “Percent Effect” value reads like this: (30.3 µM, […]) 9.707%; (10 mM, 10 mM as filed; unlikely as a test dose) -41.55%.
Consider `CC(=O)NCCN1CCC(c2cccs2)CC1`, for which the “Percent Effect” value (30 µM, 30.03 µM) is given as -43.56%.
As to `O=C(NCCc1ccccc1)NCCN1CCC(c2cccs2)CC1`, the “Percent Effect” value (30 µM, 30.03 µM) worked out at 47.79%.
The same measure, in the same setting: the result for `COc1ccc(CCC(=O)NCCN2CCC(c3cccs3)CC2)cc1` reads 100%.
On to `CC1CCCN(Cc2ccnc(-c3cccnc3)n2)C1.O=C(O)CC(O)(CC(=O)O)C(=O)O` (stereo not given), for which the “Percent Effect” value (30.3 µM, […]) amounted to 9.831%.
With `O=C(CCCNC(=O)C1CC1)Nc1cnn(-c2ccccc2Cl)c1`, the “Percent Effect” value (30 µM, 30.03 µM) is listed as 60.12%.
`CS(=O)(=O)NCCC(=O)Nc1cnn(-c2ccccc2Cl)c1`: the “Percent Effect” value (30.3 µM, […]) is on record as -13.82%.
Turning to `O=C(CCN1C(=O)CCC1=O)Nc1cnn(-c2ccccc2Cl)c1`, for the setting “30 µM, 30.03 µM”, the “Percent Effect” value was -41.29%.
Still for that read-out and setting: the value for `O=C(O)C(F)(F)F.O=C(O)C(F)(F)F.O=c1ccc2c(n1Cc1ccncc1)CCN(Cc1ccoc1)CC2` was -36.06%.
With `Cl.c1nc(CCC2CCCCN2)cc(N2CCCC2)n1` (stereo not given), the “Percent Effect” value (30.3 µM, […]) was -10.52%.
On the same count and under the same terms, the value for `CC(C)N1CCC(N2CCC(C(=O)N(C)C)CC2)CC1.O=C(O)C(F)(F)F.O=C(O)C(F)(F)F` was -22.06%.
As for `COC(=O)C1CCN(C(=O)c2cc(Br)ccc2-n2cnnn2)CC1`, under “30 µM, 30.03 µM”, the “Percent Effect” value is -52.11%.
Regarding `CC(C)N1CCCC(C(=O)N2CCN(c3nsc4ccccc34)CC2)C1` (stereo not given), the “Percent Effect” value (30.3 µM, […]) is given as 50.26%.
`CCN1CC(C(=O)N2CCN(c3nsc4ccccc34)CC2)CCC1=O` (stereo not given): the “Percent Effect” value (30.3 µM, […]) is on record as 18.26%.
Still for that read-out and setting: the value for `NC(=O)N1CCCC(C(=O)N2CCN(c3nsc4ccccc34)CC2)C1` (stereo not given) was 39.11%; that for `CN(C)C(=O)c1cnc2n1CCN(Cc1cccnc1)C2.O=C(O)C(F)(F)F.O=C(O)C(F)(F)F` was -389.6%.
On to `O=C(O)C(F)(F)F.O=C(O)C(F)(F)F.O=C(O)C(F)(F)F.c1ccc(CN2CCc3c(COCC4CC4)cncc3C2)nc1`, for which the “Percent Effect” value (30.3 µM, […]) is given as -75.06%.
For `CN1C[C@@H](N)C[C@H]1C(=O)N1CCC(CCCc2ccccc2)CC1`, the “Percent Effect” value (30 µM, 30.03 µM) was -31.74%.
Turning to `OC1(CN2CCCCC2)CCN(c2ccc(C(F)(F)F)cn2)C1` (stereo not given), the “Percent Effect” value (30.3 µM, […]) amounted to 3.051%.
With `N#CC1=C(N)Nn2c(nnc2-c2ccccc2F)S1`, under “30 µM, 30.03 µM”, the “Percent Effect” value was -51.04%.
On the same count and under the same terms, the result for `CCn1cc(CNc2ccc(Br)c(OC)c2)cn1` reads -16.49%.
The same measure, in the same setting: the value for `CCn1cc(CNc2ccc(F)c(N3CCCS3(=O)=O)c2)cn1` was -16.14%; that for `CCn1cc(CNc2ccc3nccnc3c2)cn1` was 99.73%.
For `Nc1cc(N2CCC(c3cc(Cc4ccccc4)n[nH]3)CC2)ccn1`, the “Percent Effect” value (30.3 µM, […]) worked out at 99.46%.
Turning to `Nc1nccc(N2CCC(c3cc(Cc4ccccc4)n[nH]3)CC2)n1`, the “Percent Effect” value (30.3 µM, […]) amounted to 36.98%.
The same measure, in the same setting: the value for `Nc1nc(O)cc(N2CCC(c3cc(Cc4ccccc4)n[nH]3)CC2)n1` was -102.6%; that for `COc1cccc(C(=O)NCC(c2cccn2C)N2CCCC2)c1OC` (stereo not given) was -16.52%; that for `COc1ccc(C(=O)NCC(c2cccn2C)N2CCCC2)cc1OC` (stereo not given) was -9.189%.
Turning to `COc1cccc(OC)c1C(=O)NCC(c1cccn1C)N1CCCC1` (stereo not given), the “Percent Effect” value (30.3 µM, […]) is recorded as 99.38%.
The same measure, in the same setting: the result for `CO[C@@H]1CCN(C(=O)Cc2ccsc2)[C@H]1Cc1cccnc1.O=C(O)C(F)(F)F` reads -12.88%.
On to `Cc1cccc(COC[C@H]2CC[C@H]3[C@H](CCN3C(=O)CC3CC3)O2)n1.O=C(O)C(F)(F)F`, for which the “Percent Effect” value (30 µM, 30.03 µM) is listed as 22.76%.
